Assay results published in the supplement of paper PMC8728848.
The entries come from a sample that favours the strongest signals as a whole.

Legend:
Assay in all cases: glycan array binding signal (z-score within array); higher = stronger binding
Conditions in all cases: glycan notation: IUPAC condensed, linker removed
[1] = target: Fuc(a1-2)Gal
Procedure, shortened: (§1)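 Glycan array binding is given as a within-array Z-score, which can be read as non-binding when negative. The arrays, 3228 of them, came from the Consortium for Functional Glycomics database and were retained only where the protein sequence was available. Z-scores were averaged across arrays of the same protein sequence at different concentrations or buffers and across linkers.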

[2] = target: Fuc(a1-2)Gal(b1-3)GalNAc(b1-3)Gal(b1-4)Glc
Procedure, shortened: as §1

[3] = target: Fuc(a1-2)[GalNAc(a1-3)]Gal
Procedure, shortened: as §1

[4] = target: Gal(a1-2)Gal
Procedure, shortened: as §1

[5] = target: Gal(b1-4)GlcNAc(b1-3)Gal(b1-4)GlcNAc
Procedure, shortened: as §1

[6] = target: Gal(b1-4)GlcNAc(b1-3)Gal(b1-4)[Fuc(a1-3)]GlcNAc(b1-3)Gal(b1-4)[Fuc(a1-3)]GlcNAc
Procedure, shortened: as §1

[7] = target: Gal(b1-4)GlcNAc(b1-6)[Gal(b1-3)]GlcNAc
Procedure, shortened: as §1

[8] = target: Gal6S(b1-4)Glc6S
Procedure, shortened: as §1

[9] = target: Glc(a1-4)Glc
Procedure, shortened: as §1

[10] = target: Kdn(a2-3)Gal(b1-3)GlcNAc
Procedure, shortened: as §1

[11] = target: Man(a1-2)Man(a1-2)Man(a1-3)[Man(a1-2)Man(a1-3)[Man(a1-2)Man(a1-6)]Man(a1-6)]Man(b1-4)GlcNAc(b1-4)GlcNAc
Procedure, shortened: as §1

[12] = target: Man(a1-2)Man(a1-2)Man(a1-6)[Man(a1-3)]Man
Procedure, shortened: as §1

[13] = target: Man(a1-2)Man(a1-3)[Man(a1-2)Man(a1-6)]Man
Procedure, shortened: as §1

[14] = target: Man(a1-2)Man(a1-3)[Man(a1-3)[Man(a1-6)]Man(a1-6)]Man(b1-4)GlcNAc(b1-4)GlcNAc
Procedure, shortened: as §1

[15] = target: Neu5Ac(a2-3)Gal
Procedure, shortened: as §1

[16] = target: Neu5Ac(a2-3)Gal(b1-3)GlcNAc6S
Procedure, shortened: as §1

[17] = target: Neu5Ac(a2-3)Gal(b1-3)[Neu5Ac(a2-3)Gal(b1-4)]GlcNAc
Procedure, shortened: as §1

[18] = target: Neu5Ac(a2-3)Gal(b1-4)GlcNAc(b1-3)Gal(b1-4)GlcNAc
Procedure, shortened: as §1

[19] = target: Neu5Ac(a2-3)Gal(b1-4)[Fuc(a1-3)]GlcNAc(b1-3)Gal(b1-4)[Fuc(a1-3)]GlcNAc(b1-3)Gal(b1-4)[Fuc(a1-3)]GlcNAc
Procedure, shortened: as §1

[20] = target: Neu5Ac(a2-3)Gal(b1-4)[Fuc(a1-3)]GlcNAc6S
Procedure, shortened: as §1

[21] = target: Neu5Ac(a2-6)Gal(b1-4)GlcNAc(b1-2)Man(a1-3)[Neu5Ac(a2-6)Gal(b1-4)GlcNAc(b1-2)Man(a1-6)]Man(b1-4)GlcNAc(b1-4)GlcNAc
Procedure, shortened: as §1

[22] = target: Neu5Gc(a2-3)Gal(b1-3)GlcNAc
Procedure, shortened: as §1

[23] = target: Fuc(a1-2)Gal(b1-4)[Fuc(a1-3)]GalNAc(b1-3)Gal(b1-4)[Fuc(a1-3)]GlcNAc(b1-3)Gal(b1-4)[Fuc(a1-3)]GalNAc
Procedure, shortened: as §1

[24] = target: Fuc(a1-3)[Gal(b1-4)]GlcNAc(b1-4)Gal(b1-4)[Fuc(a1-3)]GlcNAc(b1-4)Gal(b1-4)[Fuc(a1-3)]GlcNAc
Procedure, shortened: as §1

[25] = target: Gal(b1-3)GalNAc
Procedure, shortened: as §1

[26] = target: Gal(b1-3)GalNAc(b1-3)Gal(b1-4)GlcNAc
Procedure, shortened: as §1

[27] = target: Gal(b1-3)[GlcNAc(b1-6)]GalNAc
Procedure, shortened: as §1

[28] = target: Gal(b1-4)GlcNAc(b1-3)GalNAc
Procedure, shortened: as §1

[29] = target: Gal4S6S(b1-4)GlcNAc
Procedure, shortened: as §1

[30] = target: GalNAc(b1-4)GlcNAc
Procedure, shortened: as §1

[31] = target: Glc(a1-6)Glc(a1-6)Glc
Procedure, shortened: as §1

[32] = target: Man(a1-2)Man(a1-2)Man(a1-3)Man
Procedure, shortened: as §1

[33] = target: Man(a1-3)[Man(a1-6)]Man(a1-6)[Man(a1-3)]Man(b1-4)GlcNAc(b1-4)GlcNAc
Procedure, shortened: as §1

[34] = target: Man(a1-3)[Man(a1-6)]Man(b1-4)GlcNAc(b1-4)GlcNAc
Procedure, shortened: as §1

[35] = target: Neu5Ac(a2-3)Gal(b1-3)GalNAc(b1-3)Gal(a1-4)Gal(b1-4)Glc
Procedure, shortened: as §1

[36] = target: Neu5Ac(a2-3)[GalNAc(b1-4)]Gal(b1-4)GlcNAc
Procedure, shortened: as §1

[37] = target: Neu5Gc(a2-3)Gal(b1-4)Glc
Procedure, shortened: as §1

B1: CVNH0 (Neurospora crassa), Q7S6U4 (protein)
chain: GSHIGPYMSFHVTAEDARIEVRDNRTILFARLRREDGEWNDASYELDQIIGNNDGHFQWGGQNFTETAEDIRFHPKEGAAEQPILRARLRDCNGEFHDRDVNLTEIVENVNGEFQAKF
- glycan array binding signal (z-score) [1]: -0.372
- glycan array binding signal (z-score) [2]: 3.75
- glycan array binding signal (z-score) [3]: -0.436
- glycan array binding signal (z-score) [4]: -0.423
- glycan array binding signal (z-score) [5]: -0.427
- glycan array binding signal (z-score) [6]: -0.186
- glycan array binding signal (z-score) [7]: -0.381
- glycan array binding signal (z-score) [8]: -0.362
- glycan array binding signal (z-score) [9]: -0.391
- glycan array binding signal (z-score) [10]: -0.44
- glycan array binding signal (z-score) [11]: 3.89
- glycan array binding signal (z-score) [12]: 3.68
- glycan array binding signal (z-score) [13]: 4.06
- glycan array binding signal (z-score) [14]: -0.376
- glycan array binding signal (z-score) [15]: -0.431
- glycan array binding signal (z-score) [16]: 0.204
- glycan array binding signal (z-score) [17]: -0.411
- glycan array binding signal (z-score) [18]: -0.351
- glycan array binding signal (z-score) [19]: -0.226
- glycan array binding signal (z-score) [20]: -0.433
- glycan array binding signal (z-score) [21]: -0.408
- glycan array binding signal (z-score) [22]: -0.433

B2: ASA (Allium sativum) (protein)
chain: KAHEKERMGRNTPSAKLMSIAAVAAILTILASTCMARNLLTNGEGLYAGQSLNVEPYHFIMQEDCNLVLYDHSTAVWATNTDIPGKKECRAVLQSDGNFVVYDADGRPLWASHSVRGNGNYVLVLQEDGNVVIYGSDIWSTGTYVKAARGPVVVAMNGTVDGGSLIRPVIVNKNHVPVIRKVGTLSRNILRNDEGLYAGQSLDVEPYHFIMHEDCNLVLYDHSTAVWASNTDIPGKKGCKAVLQSDGNFVVYDAEGRSLWASHSVRGNGNYVLVLQEDGNVVIYGSDIWSTDTYRKSARGPVIRKVGTLAGAA
- glycan array binding signal (z-score) [1]: -0.156
- glycan array binding signal (z-score) [23]: -0.081
- glycan array binding signal (z-score) [24]: -0.229
- glycan array binding signal (z-score) [25]: -0.222
- glycan array binding signal (z-score) [26]: -0.231
- glycan array binding signal (z-score) [27]: -0.211
- glycan array binding signal (z-score) [28]: -0.23
- glycan array binding signal (z-score) [29]: -0.222
- glycan array binding signal (z-score) [30]: -0.151
- glycan array binding signal (z-score) [31]: -0.228
- glycan array binding signal (z-score) [32]: 6.7
- glycan array binding signal (z-score) [13]: 2.2
- glycan array binding signal (z-score) [14]: 6.08
- glycan array binding signal (z-score) [33]: 5.45
- glycan array binding signal (z-score) [34]: 6.64
- glycan array binding signal (z-score) [35]: -0.228
- glycan array binding signal (z-score) [36]: -0.172
- glycan array binding signal (z-score) [37]: -0.208
